Reference: PubChem BioAssay (NCATS)
Results filed as inconclusive are left out. Calls of active or inactive are those of the source. The call rests on the fitted dose curve; in most records, active means well fitted curve in the direction sought with a large enough effect; inconclusive means small, poorly fitted or top-dose-only effect, or another doubt; inactive means no such curve, though single readings can be large; an effect the other way counts as inactive or inconclusive.

Tests used:
KB-3-1 = assay: Cytotoxic Profiling of Annotated Libraries Using Quantitative High-Throughput Screening (AID 1296008); settings: Five cell lines viability, CellTiter-Glo ATP luminescence, 48-72 h; max response: hits give low values; further: nearly all actives have a fitted effect of over 60% in size; on max response: on the % scale 0 is the no-effect control and ±100 the full control effect
Procedure, shortened: (§1)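 Cytotoxicity was measured as CellTiter-Glo ATP luminescence, read after 10 min at room temperature. Compound treatment of the cells lasted 48 or 72 hr at 37 degrees Celsius in a qHTS format.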

NIH3T3 = assay: as above; settings: Five cell lines viability, CellTiter-Glo ATP luminescence, 48-72 h; max response: hits give low values
Procedure, shortened: as §1

HACAT = assay: qHTS assay to identify novel small-molecules to repurpose for Merkel cell carcinoma treatment (AID 1296009); settings: MCC and control cell lines, CellTiter-Glo viability, 72 h; at 44.8 µM (top of the series) unless noted; further: nearly all actives have a fitted effect of over 60% in size
Procedure, shortened: (§2)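 After compound transfer in DMSO, plates were kept 72 hr at 37 degree celsius. Luminescent ATP signal from CellTiter-Glo served as viability measure, normalized against DMSO and no-cell controls.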

HEK293T [1] = assay: as above; settings: MCC and control cell lines, CellTiter-Glo viability, 72 h; series mostly up to 44.8 µM
Procedure, shortened: as §2

C33A = assay: Primary qHTS to identify gynecologic anti-cancer compounds using libraries of approved drugs and bioactive compounds (AID 1345084); settings: Gynecologic cancer cell panel viability, ATPlite luminescence, 48 h; series mostly up to 57.5 µM; further: on the % scale 0 is the no-effect control and ±100 the full control effect; nearly all actives have a fitted effect of over 55% in size
Procedure, shortened: (§3)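 ATP-based viability (ATPlite), 1,000 cells/well, 16 h pre-incubation, 48 h compound at 37 C, 5% CO2, 15 min RT before read.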

CAOV3 = assay: as above; settings: Gynecologic cancer cell panel viability, ATPlite luminescence, 48 h; series mostly up to 57.5 µM
Procedure, shortened: as §3

CASKI = assay: as above; settings: Gynecologic cancer cell panel viability, ATPlite luminescence, 48 h; series mostly up to 57.5 µM
Procedure, shortened: as §3

Es-2 = assay: as above; settings: Gynecologic cancer cell panel viability, ATPlite luminescence, 48 h; series mostly up to 57.5 µM
Procedure, shortened: as §3

HeLa = assay: as above; settings: Gynecologic cancer cell panel viability, ATPlite luminescence, 48 h; series mostly up to 57.5 µM
Procedure, shortened: as §3

Hek293T [2] = assay: as above; settings: Gynecologic cancer cell panel viability, ATPlite luminescence, 48 h, control line for the selectivity index; series mostly up to 57.5 µM
Procedure, shortened: as §3

JEG-3 = assay: as above; settings: Gynecologic cancer cell panel viability, ATPlite luminescence, 48 h; series mostly up to 57.5 µM
Procedure, shortened: as §3

OV90 = assay: as above; settings: Gynecologic cancer cell panel viability, ATPlite luminescence, 48 h; series mostly up to 57.5 µM
Procedure, shortened: as §3

PA-1 = assay: as above; settings: Gynecologic cancer cell panel viability, ATPlite luminescence, 48 h; series mostly up to 57.5 µM
Procedure, shortened: as §3

COc1ccc2c3c1O[C@H]1C[C@@H](O)C=C[C@@]31CCN(C)C2
inactive: outcome (KB-3-1) | max response (NIH3T3) -4.93% | outcome (HACAT) | Potency (HEK293T [1]) | Potency (C33A) | Potency (CAOV3) | Potency (CASKI) | Potency (Es-2) | Potency (HeLa) | Potency (Hek293T [2]) | Potency (JEG-3) | Potency (OV90) | Potency (PA-1)

C[C@@H]1C(=O)O[C@H]2[C@H]1CC[C@@]1(C)C(=O)C=C[C@](C)(O)[C@H]21
inactive: max response (KB-3-1) 1.87% | max response (NIH3T3) -2.11% | outcome (HACAT) | Potency (HEK293T [1]) | Potency (C33A) | Potency (CAOV3) | Potency (CASKI) | Potency (Es-2) | Potency (HeLa) | Potency (Hek293T [2]) | Potency (JEG-3) | Potency (OV90) | Potency (PA-1)

O=C(O)C[C@@H](NC(=O)c1cc(-c2ccc(-c3ccncc3)cc2)cs1)c1ccccc1
inactive: max response (KB-3-1) 4.03% | max response (NIH3T3) 1.34% | outcome (HACAT) | Potency (HEK293T [1]) | Potency (C33A) | Potency (CAOV3) | Potency (CASKI) | Potency (HeLa) | Potency (Hek293T [2]) | Potency (JEG-3) | Potency (OV90) | Potency (PA-1)

CC(=O)O[C@@H]1[C@H]2[C@@H](OC(=O)c3ccccc3)[C@@H](C)C[C@]2(O)[C@H](OC(C)=O)[C@@]2(C)[C@@H]3CC(C)(C)C(=O)[C@]3(OC(C)=O)C[C@@]12C
inactive: outcome (KB-3-1) | max response (NIH3T3) 4.53% | outcome (HACAT) inactive [at 17.4 µM] | Potency (HEK293T [1]) | Potency (C33A) | Potency (CAOV3) | Potency (CASKI) | Potency (Es-2) | Potency (HeLa) | Potency (Hek293T [2]) | Potency (JEG-3) | Potency (OV90) | Potency (PA-1)

O=C(c1ccc(F)cc1)C1CCN(CCn2c(=O)nc3n(c2=O)CCCC3)CC1
inactive: max response (KB-3-1) -0.742% | max response (NIH3T3) -0.166% | outcome (HACAT) inactive; activator | Potency (HEK293T [1]) | Potency (C33A) | Potency (CAOV3) | Potency (Es-2) | Potency (HeLa) | Potency (Hek293T [2]) | Potency (JEG-3) | Potency (OV90) | Potency (PA-1)

CC/C=C/CC1=C(CCCCCCCC(=O)O)CCC1=O
inactive: max response (KB-3-1) 0.0316% | max response (NIH3T3) -0.116% | outcome (HACAT) | Potency (HEK293T [1]) | Potency (C33A) | Potency (CAOV3) | Potency (CASKI) | Potency (Es-2) | Potency (HeLa) | Potency (Hek293T [2]) | Potency (JEG-3) | Potency (OV90) | Potency (PA-1)

CC(C)C1(O[C@@H]2O[C@H](CO)[C@@H](O)[C@H](O)[C@H]2O)CC=C(CO)CC1 (some centres not stated)
inactive: max response (KB-3-1) -0.585% | max response (NIH3T3) 0.631% | outcome (HACAT) | Potency (HEK293T [1]) | Potency (C33A) | Potency (CASKI) | Potency (Es-2) | Potency (HeLa) | Potency (Hek293T [2]) | Potency (JEG-3) | Potency (OV90)

COc1cccc(-n2nc(C(=O)O)cc2-c2ccc(C3CCCCC3)c(Cl)c2)c1
inactive: outcome (KB-3-1) | max response (NIH3T3) 2.94% | outcome (HACAT) | Potency (HEK293T [1]) | Potency (C33A) | Potency (CAOV3) | Potency (CASKI) | Potency (Es-2) | Potency (HeLa) | Potency (Hek293T [2]) | Potency (JEG-3) | Potency (OV90) | Potency (PA-1)

NCCCC[C@H](NC(=O)[C@@H]1Cc2ccccc2CN1C(=O)CCC(=O)c1ccccc1)C(=O)NCC(c1ccccc1)c1ccccc1
inactive: outcome (KB-3-1) | max response (NIH3T3) 3.99% | outcome (HACAT) | Potency (HEK293T [1]) | Potency (C33A) | Potency (CAOV3) | Potency (CASKI) | Potency (Es-2) | Potency (HeLa) | Potency (Hek293T [2]) | Potency (JEG-3) | Potency (OV90) | Potency (PA-1)

Cn1ccnc1CCOC(c1cc2nccc(C(=O)O)c2[nH]1)c1ccccc1Cl (configuration not stated)
inactive: max response (KB-3-1) 2.27% | max response (NIH3T3) 4.24% | outcome (HACAT) | Potency (HEK293T [1]) | Potency (C33A) | Potency (CAOV3) | Potency (CASKI) | Potency (Es-2) | Potency (HeLa) | Potency (Hek293T [2]) | Potency (JEG-3) | Potency (OV90) | Potency (PA-1)

C=C1C[C@@]23CC[C@@H]4[C@](C)(C(=O)O)CCC[C@@]4(C)C2=CC[C@H]1C3
inactive: max response (KB-3-1) 4.16% | outcome (NIH3T3) | outcome (HACAT) | Potency (HEK293T [1]) | Potency (C33A) | Potency (CAOV3) | Potency (CASKI) | Potency (Es-2) | Potency (HeLa) | Potency (Hek293T [2]) | Potency (JEG-3) | Potency (OV90) | Potency (PA-1)

CCCCNC(=O)[C@@H]1Cc2ccccc2N1C(=O)[C@@H](N)CC
inactive: max response (KB-3-1) 6.18% | max response (NIH3T3) 3.92% | outcome (HACAT) | Potency (HEK293T [1]) | Potency (C33A) | Potency (CAOV3) | Potency (CASKI) | Potency (Es-2) | Potency (HeLa) | Potency (JEG-3) | Potency (OV90) | Potency (PA-1)

CC(C)C(=O)O[C@@H]1[C@@H](O)[C@@H](O[C@H]2O[C@H](CO)[C@@H](O)[C@H](O)[C@H]2O)O[C@H](CO)[C@H]1O
inactive: max response (KB-3-1) 3.97% | max response (NIH3T3) 1.16% | outcome (HACAT) inactive [at 17.4 µM] | Potency (HEK293T [1]) | Potency (C33A) | Potency (CAOV3) | Potency (CASKI) | Potency (Es-2) | Potency (HeLa) | Potency (Hek293T [2]) | Potency (JEG-3) | Potency (OV90) | Potency (PA-1)

CC(=O)[C@@H]1CC[C@]2(C(=O)O)CC[C@]3(C)C(CCC4[C@@]5(C)CC[C@H](O)C(C)(C)C5CC[C@]43C)C12 (some centres not stated)
inactive: outcome (KB-3-1) | outcome (NIH3T3) | outcome (HACAT) inactive [at 17.4 µM] | Potency (HEK293T [1]) | Potency (C33A) | Potency (CAOV3) | Potency (CASKI) | Potency (Es-2) | Potency (HeLa) | Potency (Hek293T [2]) | Potency (JEG-3) | Potency (OV90) | Potency (PA-1)
